Screening data: PubChem BioAssay, several laboratories
Only some compounds are listed: those with a hit (about 3.4% of all), similar ones and a draw of the others.
Shn3 3UTR inh: inhibitors of Schnurri-3 3'UTR reporter in osteoblasts; actives 0.52% (n = 360,000); AID 588674; inhibition, % at 12.5 µM; Clone20 osteoblast Shn3 3'UTR firefly luciferase, 24 h;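 active = mean inhibition of at least 75% with every replicate also reaching 75%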;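 note: 0% = median of neutral control wells and 100% = pilot-screen positive control compound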
EBV LMP1 NFkB: inhibitors of Epstein-Barr LMP1-induced NF-kappaB reporter; LMP1-induced NF-kappaB luciferase reporter cells, luminescence; inhibition, % at 12.5 µM; actives 0.69% (n = 350,000); AID 504558; in the data active = inhibition above about 41%;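 note: 0% = neutral control wells and 100% = reference inhibitor control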
MITF TRPM1 inh: inhibitors of MITF-driven TRPM1 promoter in melanoma cells | SK-MEL-5 TRPM1 promoter luciferase, 24 h | inhibition, % at 12.5 µM | AID 488899 | actives 0.83% (n = 330,000);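 active = mean inhibition across replicates of 60% or more, whatever share of single replicates reaches that level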
TROY signal inh: TROY signaling inhibition | Q293 LMP1-TROYcd NF-kB luciferase reporter, 4 h | inhibition, % at 10 µM | actives 0.98% (n = 360,000) | AID 1347056;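 active = compounds whose plate-normalised and pattern-corrected inhibition of the luciferase reporter signal at the single screening dose is 50% or more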
HIF-2a inh: inhibitors of HIF-2a. 786-0 RCC cells HIF-2a reporter, luciferase luminescence, overnight. AID 624352. actives 0.72% (n = 360,000). inhibition, % at 18.8 µM;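 active = inhibition of the luminescence signal of 40% or more relative to plate controls, in a single-dose primary screen at 18.75 µM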
TWEAK-Fn14 inh: blocks TWEAK-Fn14 interaction in a reporter cell assay; actives 2% (n = 360,000); inhibition, % at 10 µM; TWEAK-stimulated Fn14 reporter cells, luciferase luminescence, 8 h; in the data active = inhibition above about 50%
* = called active by the depositor; x = no result given.

SMILES	Shn3 3UTR inh	EBV LMP1 NFkB	MITF TRPM1 inh	TROY signal inh	HIF-2a inh	TWEAK-Fn14 inh
Cc1ccc(NC(=O)CCCCCCCCCCC2COCCO2)c(C)c1 (centres undefined)	29	8	-3	-1	7	5
CCCOc1ccccc1N/C(N)=N/c1nc(C)cc(C)n1	30	4	4	-3	13	3
O=C(Cc1ccccc1Cl)Nc1cccc(S(=O)(=O)N2CCCCCC2)c1	-11	5	17	8	4	9
COc1ccccc1C(=O)NCCNc1nc2cc(C)cc(C)c2cc1C#N	22	-8	8	-1	9	-16
COc1ccc(-n2c(Cc3cccn3C)nnc2SCC(=O)Nc2cc(Cl)ccc2OC)cc1	14	-19	0	3	9	62*
O=C(Nc1ccc(-c2nc3ncccc3o2)cc1)c1ccc([N+](=O)[O-])o1	97*	-2	77*	5	-2	23
Cn1c(CC(=O)Nc2ccccc2F)nnc1SCC(=O)Nc1nccs1	-16	-5	5	6	4	22
Cc1nc(NC(=O)c2ccccc2)sc1-c1cc(C(=O)O)nn1Cc1ccccc1	-1	-4	x	-7	2	-9
CCN(C(=O)COC(=O)Cc1cccc2ccccc12)C1CCS(=O)(=O)C1 (centres undefined)	0	2	0	10	15	-13
O=C(N/N=C/c1c(O)ccc2ccccc12)c1ccc[n+](CCO)c1	13	13	4	11	21	1
CCOC(=O)C[N+](C)(C)CCOC1CC2CCC1(C)C2(C)C (centres undefined)	26	-1	-4	2	10	-2
COCCN(C(=O)CCC(=O)Nc1cc(C)on1)C(C(=O)NC1CCCC1)c1ccccc1C (centres undefined)	-1	-18	14	7	9	-3
CCCCn1nnnc1C1(C)CCC(=O)N1c1ccc(N2CCOCC2)cc1 (centres undefined)	x	x	x	-10	2	1
CCc1nc(Nc2ccc3c(c2)OCCO3)c2oc3ccccc3c2n1	-2	9	-9	46	-80	79*
COc1cc(-c2ccc3sc(-c4ccsc4)c(C#CCO)c3c2)cc(OC)c1OC	24	23	-4	42	-4	60*
COc1ccc(NS(=O)(=O)c2cc(NC(=O)CCSc3ccccc3)ccc2OC)cc1	11	-9	-8	9	-63	58*
CC12CCC(=O)N1C(C(=O)Oc1cccc(F)c1)CS2 (centres undefined)	-12	-1	x	4	5	1
O=C(Nc1ccc(OCC(F)(F)C(F)F)c(C(F)(F)F)c1)c1ccc(Cl)cc1	78	38	68*	52*	-13	77*
OC(CN1CCN(c2ccccn2)CC1)Cn1c2ccc(Cl)cc2c2cc(Cl)ccc21 (centres undefined)	6	-33	-22	-1	10	52*
CCN(CC)c1ccc(C(=C2C=CC(=[N+](CC)CC)C=C2)c2ccc(N(CC)CC)cc2)cc1	89*	36	x	91*	97*	103*
CCN1CCN(C(=O)/C=C/c2cccc(Cl)c2)CC1	-8	-8	-2	-7	-31	-1
Cc1ccc(C(=O)Nc2cccc(C(F)(F)F)c2)cc1Nc1ncnc2nc[nH]c12	51	44*	x	28	26	2
CC(C)Cn1nc(NS(=O)(=O)c2cccc3nonc23)c2cc3ccccc3nc21	-11	6	11	6	13	4
COc1cccc(OC)c1C(=O)NC(C)C12CC3CC(CC(C3)C1)C2 (centres undefined)	-6	-6	5	-3	17	-15
CN(C)S(=O)(=O)c1cccc(NC(=S)N/N=C/c2cc(Br)ccc2O)c1	91*	49*	67*	22	-5	35
SMILES	Shn3 3UTR inh	EBV LMP1 NFkB	MITF TRPM1 inh	TROY signal inh	HIF-2a inh	TWEAK-Fn14 inh
COc1ccc(CNC(=S)Nc2ccc(Br)cc2)cc1	-7	-8	3	21	-1	64*
C#CCn1c(=O)c2c(ncn2C)n(C)c1=O	9	44*	3	-12	0	-11
COc1ccccc1N(CC(=O)NCc1ccccc1)S(=O)(=O)c1cccs1	0	-4	x	-4	19	-20
COc1ccc(C(=O)OC2C(OC)OCC(O)C2O)cc1 (centres undefined)	6	0	-10	-7	13	-4
CC(C)(C)OC(=O)N1CCCC(C(=O)Nc2cccc(C(=O)NCCCCc3ccccc3)c2)C1 (centres undefined)	15	5	17	45	13	12
COc1ccc(/C=N/NC(=O)c2ccoc2C)cc1COc1c(C)cccc1C	43	21	28	41	-141	74*
Cc1ccc(S(=O)(=O)c2c(N)n(CCC(C)C)c3nc4ccccc4nc23)cc1	5	-12	-3	73*	10	44
O=C(Nc1nc(-c2ccccn2)cs1)C1COc2ccccc2O1 (centres undefined)	90*	33	17	-25	-37	-64
COc1ccc(CN2C(=NC(=O)c3ccccc3)SC3CS(=O)(=O)CC32)cc1 (centres undefined)	8	-14	-4	-24	10	-18
CCc1nnc(SCC(=O)Nc2nc(C)c(C(=O)N(C)C)s2)n1CC	17	-1	-4	-3	8	0
COc1ccc(CCNC(=O)c2cc(COc3c(C)cccc3C)on2)c(OC)c1	-34	-3	-31	-14	-128	-22
Oc1c(C(c2ccccn2)N2CCCCC2)cc(Cl)c2cccnc12 (centres undefined)	20	-1	25	2	13	10
Cc1c(NC(=O)CS(=O)(=O)c2ccccc2)c(=O)n(-c2ccccc2)n1C	7	7	0	-3	15	10
O=C(NC1CCCCCC1)c1c2c(nc3ccccc13)CCN(Cc1ccccc1)C2	-3	-8	7	5	4	26
O=C(Nc1ccc(Cl)cn1)c1ccc2c(Cl)c3c(nc2c1)CCC3	-26	0	1	60*	-182	51*
Cn1c(SCC(=O)NCC2CCCO2)ncc(C(=O)Nc2ccc(Cl)cc2)c1=O (centres undefined)	20	-22	67*	-7	-61	4
O=C(COC(=O)CCc1c[nH]c2ccccc12)NCc1ccccc1	4	1	7	7	15	-5
CCN(CC)C(=O)C1c2ccccc2Oc2ccccc21	-12	-2	-12	-14	21	61*
O=C1CC(c2ccc3c(c2)OCCO3)Oc2ccc([N+](=O)[O-])cc21 (centres undefined)	-17	-26	-12	85*	-64	98*
C[C@@H]1COc2cc(N(C)CCO)ccc2S(=O)(=O)N1	x	x	x	2	0	-4
COc1cc([C@@H]2C[C@H]3CN(c4ccccc4)C(=O)[C@]34CCCN24)cc(OC)c1OC	8	33	8	-1	6	-3
O=C(NCCS(=O)(=O)N1CCN(c2ccccc2)CC1)C1CC1	11	3	-9	12	17	-6
CC1CCCC(NC(=O)COC(=O)c2c[nH]c(=O)[nH]c2=O)C1C (centres undefined)	-9	2	-3	x	13	55*
